Source: PubChem BioAssay (NCATS)
Inconclusive results are not listed. Activity calls are given as the source filed them. Unless noted, calls come from the whole dose curve; as a rule, active = well fitted cell-killing curve with a large enough effect; inconclusive = small, poorly fitted or top-dose-only effect, or effect the other way; inactive = no such curve, though single readings can be large or run the other way.

Experiments:
[1] = Quantitative High-Throughput drug screen in 47 multiple myeloma cell lines against the NCATS MIPE library collection: KMS28PE_JCRB cell viability assay (AID 1918983); note: nearly all actives have a fitted effect of over 35% in size; note: potency is the fitted concentration of half-maximal effect
Procedure, shortened: (§1)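 Inhibition of viability over 48 h was scored by ATP content (CellTiter-Glo) in 500-cell wells. Zero and full viability were defined by media-only and DMSO-only wells.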

[2] = Quantitative High-Throughput drug screen in 47 multiple myeloma cell lines against the NCATS MIPE library collection: KMS34_JCRB cell viability assay (AID 1918985); note: nearly all actives have a fitted effect of over 40% in size; note: potency is the fitted concentration of half-maximal effect
Procedure, shortened: as §1

[3] = Quantitative High-Throughput drug screen in 47 multiple myeloma cell lines against the NCATS MIPE library collection: OCIMY5_PLB cell viability assay (AID 1918988); note: nearly all actives have a fitted effect of over 65% in size; note: potency is the fitted concentration of half-maximal effect
Procedure, shortened: as §1

[4] = Quantitative High-Throughput drug screen in 47 multiple myeloma cell lines against the NCATS MIPE library collection: OPM1_PLB cell viability assay (AID 1918989); note: nearly all actives have a fitted effect of over 40% in size; note: potency is the fitted concentration of half-maximal effect
Procedure, shortened: as §1

[5] = Quantitative High-Throughput drug screen in 47 multiple myeloma cell lines against the NCATS MIPE library collection: XG6_PLB cell viability assay (AID 1919865); note: nearly all actives have a fitted effect of over 40% in size; note: potency is the fitted concentration of half-maximal effect
Procedure, shortened: as §1

[6] = Quantitative High-Throughput drug screen in 47 multiple myeloma cell lines against the NCATS MIPE library collection: XG1_PLB cell viability assay (AID 1919866); note: nearly all actives have a fitted effect of over 35% in size; note: potency is the fitted concentration of half-maximal effect
Procedure, shortened: as §1

[7] = Quantitative High-Throughput drug screen in 47 multiple myeloma cell lines against the NCATS MIPE library collection: UTMC2_PLB cell viability assay (AID 1919868); conditions: CellTiter-Glo ATP luminescence, 48 h; viability (% of DMSO control): at 45.8 µM (top of the series) unless noted; note: nearly all actives have a fitted effect of over 55% in size; note: potency is the fitted concentration of half-maximal effect
Procedure, shortened: as §1

[8] = Quantitative High-Throughput drug screen in 47 multiple myeloma cell lines against the NCATS MIPE library collection: PE2_PLB cell viability assay (AID 1919869); note: nearly all actives have a fitted effect of over 35% in size; note: potency is the fitted concentration of half-maximal effect
Procedure, shortened: as §1

[9] = Quantitative High-Throughput drug screen in 47 multiple myeloma cell lines against the NCATS MIPE library collection: RPMI8226_ATCC cell viability assay (AID 1919871); note: nearly all actives have a fitted effect of over 30% in size; note: potency is the fitted concentration of half-maximal effect
Procedure, shortened: as §1

[10] = Quantitative High-Throughput drug screen in 47 multiple myeloma cell lines against the NCATS MIPE library collection: KMS11_JCRBsus cell viability assay (AID 1919873); note: nearly all actives have a fitted effect of over 50% in size; note: potency is the fitted concentration of half-maximal effect
Procedure, shortened: as §1

[11] = Quantitative High-Throughput drug screen in 47 multiple myeloma cell lines against the NCATS MIPE library collection: KMS28BM_JCRB cell viability assay (AID 1919874); note: nearly all actives have a fitted effect of over 35% in size; note: potency is the fitted concentration of half-maximal effect
Procedure, shortened: as §1

[12] = qHTS drug screen for cell cycle checkpoint inhibitors in PARPi-resistant BRCA-mutant ovarian cancer cell lines. (AID 1963452; calls by dose curve; note: potency is the fitted concentration of half-maximal effect); conditions: PEO1/OlaR viability, CellTiter-Glo luminescence, 96 h; for Z-AUC: stronger effect = lower value
Procedure, shortened: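 PEO1, PEO4 and PEO1/OlaR ovarian cancer cells, 600 per well, exposed 96 h at 37C to a dilution series. Viability read by CellTiter-Glo luminescence, normalized to DMSO and empty wells; activity summarized as Z-AUC.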

[13] = Quantitative High-Throughput drug screen in 47 multiple myeloma cell lines against the NCATS MIPE library collection: OCIMY7_PLB cell viability assay (AID 1918987); note: potency is the fitted concentration of half-maximal effect; nearly all actives have a fitted effect of over 65% in size
Procedure, shortened: as §1

[14] = Quantitative High-Throughput drug screen in 47 multiple myeloma cell lines against the NCATS MIPE library collection: U266_ATCC cell viability assay (AID 1919864); note: nearly all actives have a fitted effect of over 35% in size; note: potency is the fitted concentration of half-maximal effect
Procedure, shortened: as §1

[15] = Quantitative High-Throughput drug screen in 47 multiple myeloma cell lines against the NCATS MIPE library collection: VP6_DJ cell viability assay (AID 1919867); note: potency is the fitted concentration of half-maximal effect; nearly all actives have a fitted effect of over 40% in size
Procedure, shortened: as §1

[16] = Quantitative High-Throughput drug screen in 47 multiple myeloma cell lines against the NCATS MIPE library collection: PCM6_Riken cell viability assay (AID 1919870); note: nearly all actives have a fitted effect of over 30% in size; note: potency is the fitted concentration of half-maximal effect
Procedure, shortened: as §1

[17] = Quantitative High-Throughput drug screen in 47 multiple myeloma cell lines against the NCATS MIPE library collection: OPM2_DSMZ cell viability assay (AID 1919872); note: nearly all actives have a fitted effect of over 30% in size; note: potency is the fitted concentration of half-maximal effect
Procedure, shortened: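 Luminescent ATP measurement with CellTiter-Glo gives viability, scaled between DMSO-only wells (100%) and media-only wells (0%). Cells, 500 per well, faced library compounds for 48 hours at 37C.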

[18] = qHTS for identification of novel therapeutic agents for treatment of microphthalmiaassociated transcription factor (MiT) renal cell carcinoma (RCC) (AID 1963991; calls by dose curve; note: potency is the fitted concentration of half-maximal effect); conditions: CellTiter-Glo, 48 h; for Potency: active = Z-AUC below -0.8 in all three lines; for z-score: stronger effect = lower value
Procedure, shortened: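 Viability of three TFE3-fusion renal carcinoma lines measured by CellTiter-Glo after 48 h treatment with each of 1912 compounds at 11 concentrations. Responses scaled between DMSO (100%) and empty wells (0%) before curve fitting.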

[19] = Quantitative High-Throughput drug screen in 47 multiple myeloma cell lines against the NCATS MIPE library collection: SKMM1_PLB cell viability assay (AID 1919863); conditions: SKMM1 myeloma viability, CellTiter-Glo ATP, 48 h; viability: stronger effect = lower value; note: nearly all actives have a fitted effect of over 35% in size; note: potency is the fitted concentration of half-maximal effect
Procedure, shortened: as §1

[20] = Quantitative High-Throughput drug screen in 47 multiple myeloma cell lines against the NCATS MIPE library collection: L363_DSMZ cell viability assay (AID 1918984); note: nearly all actives have a fitted effect of over 40% in size
Procedure, shortened: as §1

[21] = measured here: PEO1 parental Z-AUC
[22] = TFE3-RCC UOK109 viability, measured here: UOK109 Z-AUC
[23] = TFE3-RCC viability, measured here: UOK124 Z-AUC
[24] = TFE3-RCC viability, measured here: UOK145 Z-AUC

## Cc1cn2cc(C(=O)N(C)CCO)cc(N[C@@H]3CCOc4cccc(C)c43)c2n1
[1]
  Potency: inactive
[2]
  Potency: inactive
[3]
  Potency: inactive
[4]
  Potency: inactive
[5]
  Potency: inactive
[6]
  Potency: inactive
[7]
  Potency: inactive
[8]
  Potency: inactive
[9]
  Potency: inactive
[10]
  Potency: inactive
[11]
  Potency: inactive
[12]
  Z-AUC: 1.4 (inactive)
[12]; [21]
  Z-AUC: 1.4
[12]; measured here: PEO4 Z-AUC
  Z-AUC: 1.61

## CC(C)c1nn(-c2c(Cl)cccc2Cl)c2nc(Cc3ccc(OCCO)cc3)[nH]c(=O)c12
[1]
  Potency: 296 nM (active)
[2]
  Potency: 118 nM (active)
[13]
  Potency: 74.3 nM (active)
[3]
  Potency: 74.3 nM (active)
[4]
  Potency: 132 nM (active)
[14]
  Potency: 209 nM (active)
[5]
  Potency: 83.3 nM (active)
[6]
  Potency: 187 nM (active)
[15]
  Potency: 37.2 nM (active)
[7]
  Potency: 93.5 nM (active)
[8]
  Potency: 74.3 nM (active)
[16]
  Potency: 46.9 nM (active)
[9]
  Potency: 118 nM (active)
[17]
  Potency: 264 nM (active)
[10]
  Potency: 52.6 nM (active)
[11]
  Potency: 209 nM (active)
[12]
  Z-AUC: -1.25 (inactive)
[12]; [21]
  Z-AUC: -2.35
[12]; measured here: PEO4 Z-AUC
  Z-AUC: -1.5
[18]; TFE3-RCC UOK109 viability
  Potency: 132 nM (active)
[18]; [22]
  z-score: -2.2
[18]; [23]
  z-score: -1.63
[18]; [24]
  z-score: -2.67

## Cc1c(CN2CCN(S(C)(=O)=O)CC2)sc2c(N3CCOCC3)nc(-c3cnc(N)nc3)nc12
[1]
  Potency: 20.9 nM (active)
[2]
  Potency: 37.2 nM (active)
[13]
  Potency: 132 nM (active)
[3]
  Potency: 52.6 nM (active)
[4]
  Potency: 66.2 nM (active)
[19]
  Potency: 83.3 nM (active)
[14]
  Potency: 118 nM (active)
[5]
  Potency: 66.2 nM (active)
[15]
  Potency: 23.5 nM (active)
[7]
  Potency: 26.4 nM (active)
[16]
  Potency: 418 nM (active)
[9]
  Potency: 16.6 nM (active)
[11]
  Potency: 13.2 nM (active)
[12]
  Z-AUC: 0.0284 (inactive)
[12]; [21]
  Z-AUC: 0.564
[12]; measured here: PEO4 Z-AUC
  Z-AUC: 0.402
[18]; TFE3-RCC UOK109 viability
  Potency: 83.3 nM (active)
[18]; [22]
  z-score: -2.2
[18]; [23]
  z-score: -2.43
[18]; [24]
  z-score: -2.46

## Cn1c(=O)n(-c2ccc(C(C)(C)C#N)cc2)c2c3cc(-c4cnc5ccccc5c4)ccc3ncc21
[1]
  Potency: 52.6 nM (active)
[2]
  Potency: 13.2 nM (active)
[13]
  Potency: 1480 nM (active)
[3]
  Potency: 743 nM (active)
[19]
  Potency: 33.2 nM (active)
[14]
  Potency: 4180 nM (active)
[7]
  Potency: 9.3 nM (active)
[9]
  Potency: 10.5 nM (active)
[17]
  Potency: 74.3 nM (active)
[11]
  Potency: 20.9 nM (active)
[12]
  Potency: 2 nM (active)
[12]; [21]
  Z-AUC: -1.42
[12]; measured here: PEO4 Z-AUC
  Z-AUC: -1.44

## Cc1nc(Nc2n[nH]c3c2CN(C(=O)N[C@H](CN(C)C)c2ccccc2)C3(C)C)c2sccc2n1
[1]
  Potency: 418 nM (active)
[2]
  Potency: 469 nM (active)
[13]
  Potency: 209 nM (active)
[3]
  Potency: 662 nM (active)
[4]
  Potency: 469 nM (active)
[19]
  Potency: 743 nM (active)
[14]
  Potency: 526 nM (active)
[5]
  Potency: 372 nM (active)
[15]
  Potency: 372 nM (active)
[8]
  Potency: 833 nM (active)
[16]
  Potency: 1870 nM (active)
[9]
  Potency: 1320 nM (active)
[17]
  Potency: 3720 nM (active)
[10]
  Potency: 37.2 nM (active)
[11]
  Potency: 37.2 nM (active)
[12]
  Z-AUC: -0.766 (inactive)
[12]; [21]
  Z-AUC: -0.524
[12]; measured here: PEO4 Z-AUC
  Z-AUC: -1.06

## COc1ccc(CC2SC(=O)NC2=O)cc1C(=O)NCc1ccc(C(F)(F)F)cc1 (stereo not given)
[1]
  Potency: inactive
[2]
  Potency: inactive
[3]
  Potency: inactive
[4]
  Potency: 6620 nM (active)
[19]
  viability: 115% (inactive)
[16]
  Potency: 7430 nM (active)
[9]
  Potency: inactive
[11]
  Potency: inactive
[12]
  Z-AUC: 1.34 (inactive)
[12]; [21]
  Z-AUC: 1.11
[12]; measured here: PEO4 Z-AUC
  Z-AUC: 1.12

## CC[C@@H]1C(=O)N(C)c2cnc(Nc3ccc(C(=O)NC4CCN(C)CC4)cc3OC)nc2N1C1CCCC1
[1]
  Potency: 74.3 nM (active)
[2]
  Potency: 187 nM (active)
[3]
  Potency: 37.2 nM (active)
[4]
  Potency: 93.5 nM (active)
[19]
  Potency: 235 nM (active)
[14]
  Potency: 23500 nM (active)
[6]
  Potency: 8.3 nM (active)
[15]
  Potency: 2960 nM (active)
[7]
  Potency: inactive
[16]
  Potency: 7430 nM (active)
[9]
  Potency: 7430 nM (active)
[17]
  Potency: 59 nM (active)
[10]
  Potency: 20.9 nM (active)
[11]
  Potency: 11.8 nM (active)
[12]
  Potency: 43.6 nM (active)
[12]; [21]
  Z-AUC: -2.65
[12]; measured here: PEO4 Z-AUC
  Z-AUC: -2.67
[18]; TFE3-RCC UOK109 viability
  Potency: 4180 nM (active)
[18]; [22]
  z-score: -0.898
[18]; [23]
  z-score: -2.05
[18]; [24]
  z-score: -1.29

## C=CC(=O)Nc1cc2c(Nc3ccc(F)c(Cl)c3)ncnc2cc1OCCCN1CCOCC1
[1]
  Potency: 18700 nM (active)
[2]
  Potency: 14800 nM (active)
[13]
  Potency: 296 nM (active)
[3]
  Potency: 5900 nM (active)
[4]
  Potency: 2960 nM (active)
[14]
  Potency: 18700 nM (active)
[5]
  Potency: 1660 nM (active)
[15]
  Potency: 1180 nM (active)
[7]
  Potency: 4690 nM (active)
[8]
  Potency: 1870 nM (active)
[16]
  Potency: 1480 nM (active)
[9]
  Potency: 20900 nM (active)
[17]
  Potency: 20900 nM (active)
[10]
  Potency: 9350 nM (active)
[12]
  Z-AUC: -0.343 (inactive)
[12]; [21]
  Z-AUC: -0.823
[12]; measured here: PEO4 Z-AUC
  Z-AUC: -1.15

## Cn1c2cc(S(C)=O)sc2c2cnn(Cc3cccc(N)c3)c(=O)c21 (stereo not given)
[1]
  Potency: inactive
[2]
  Potency: inactive
[4]
  Potency: inactive
[19]
  viability: 114% (inactive)
[14]
  Potency: inactive
[5]
  Potency: inactive
[6]
  Potency: inactive
[16]
  Potency: inactive
[9]
  Potency: inactive
[17]
  Potency: inactive
[10]
  Potency: inactive
[11]
  Potency: inactive
[12]
  Z-AUC: 1.34 (inactive)
[12]; [21]
  Z-AUC: 0.817
[12]; measured here: PEO4 Z-AUC
  Z-AUC: 0.912
[18]; [22]
  z-score: 0.336
[18]; [23]
  z-score: 0.595
[18]; [24]
  z-score: 0.401

## Cc1cnc(-c2cnc(NCCNc3ccc(C#N)cn3)nc2-c2ccc(Cl)cc2Cl)[nH]1
[20]
  Potency: inactive
[2]
  Potency: 5900 nM (active)

## COC(=O)Nc1ccc(-c2nc(N3CCOCC3)c3cnn(C4CCN(Cc5cccnc5)CC4)c3n2)cc1
[20]
  Potency: inactive
[2]
  Potency: 59 nM (active)

## CN[C@H]1CCc2cc(OC)c(OC)c(OC)c2-c2ccc(OC)c(=O)cc21
[12]
  Potency: 174 nM (active)
